# Screens from PubChem.
# HEK293 tox: Cytotoxic Profiling in HEK 293 Cell Line of Diverse Libraries Using Quantitative High-Throughput Screening | HEK 293 viability, ATP luminescence (CellTiter-Glo), 48-72 h | Potency, µM (titrated, usually from 115 µM), inactives show at the top dose activity change, negative = cytotoxicity, hits mostly inhibitors | 94,000 tested, 6.6% active; further: nearly all actives have a fitted effect of over 60% in size
#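 Pintool-delivered compounds were incubated with HEK 293 cells (250 cells/well) at 37 degree Celsius for 48 or 72 hr. ATP-dependent luminescence (CellTiter-Glo) then reported remaining viable cells.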
# GPT2 inh: Primary qHTS assay for inhibitors of Glutamate pyruvate transaminase 2 (GPT2) | Recombinant GPT2, coupled pyruvate oxidase/HRP Amplex Red fluorescence | Potency, µM (top dose mostly 57.7 µM), inactives show at the highest dose activity change, negative = inhibition, most hits filed as inhibitors | 100,000 tested, 0.25% active | Alanine aminotransferase 2 (Homo sapiens), Q8TD30; further: nearly all actives have a fitted effect of over 60% in size
#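 Fluorescence read-out: pyruvate from GPT2 turnover coupled to pyruvate oxidase, HRP and Amplex Red (0.2mM ThPP, 0.2U/mL PO and HRP, 50uM Amplex final). Substrates 250uM a-KG, 2mM L-alanine; enzyme 10ng/uL; 30 min RT.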
# NPR1 antag: Natriuretic polypeptide receptor (hNpr1) antagonism - Primary qHTS; HEK293 hNpr1 GloSensor cGMP, ANP-stimulated luminescence; Potency, µM (top dose mostly 46.3 µM), for inactives: top-dose activity change, negative = inhibition, usual class: inhibitors; 76,000 tested, 1.6% active; AID 1347048, 2019; calls by dose curve; further: nearly all actives have a fitted effect of over 60% in size
#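 Compound pre-incubated 30 min at room temperature on GloSensor-loaded HEK293 cells stably carrying hNpr1 and the pGS-40F cGMP biosensor. Stimulation uses hNppA at 0.1 nM final; luminescence is taken at baseline and 20 min post-agonist.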
# Luciferase inh: Firefly luciferase inhibition profiling of diverse chemical library using quantitative high-throughput screening; AID 1347043, 2019; Luciferin 4-monooxygenase (Photinus pyralis), P08659; 76,000 tested, 2.5% active; Potency, µM (doses to about 115 µM), actives largely listed as inhibitors; purified P. pyralis luciferase, luminescence, biochemical; further: nearly all actives have a fitted effect of over 65% in size
#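 Luminescence read by CCD imaging after purified firefly luciferase (10nM final) was added to substrate buffer holding 10uM D-luciferin and 10uM ATP, pH 7.5, pre-dosed with compound.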
# 3T3 cytotox: Cytotoxic Profiling in NIH 3T3 Cell Line of Diverse Libraries Using Quantitative High-Throughput Screening | NIH 3T3 viability, CellTiter-Glo ATP luminescence, 48-72 h | Potency, µM (top dose mostly 96.7 µM), for the others: top-dose activity change, negative = cytotoxicity, usual class: inhibitors | 94,000 tested, 4.3% active | AID 1345082, 2018; further: nearly all actives have a fitted effect of over 55% in size
#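 NIH 3T3 cells at 400 cells/well received 23 nL of compound by pintool and were incubated 48 or 72 h at 37 °C. Viability was read as ATP-coupled CellTiter-Glo luminescence.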
# Numbers without * were called inactive; i = inactive; ? = inconclusive; · = no result shown; ! = not confirmed by another sample; [ ] = dose if it differs, or a comment. Shown are actives, neighbours in structure and some others; about 10% of the full set was active somewhere. Unless noted, the call rests on the fitted dose curve; in most records, active means well fitted curve in the direction sought with a large enough effect; inconclusive means small, poorly fitted or top-dose-only effect, or another doubt; inactive means no such curve, though single readings can be large; an effect the other way counts as inactive or inconclusive. On the % scale 0 is the no-effect control and ±100 the full control effect; potency means the concentration at half of the fitted maximal effect.
SMILES,HEK293 tox,GPT2 inh,NPR1 antag,Luciferase inh,3T3 cytotox
O=C(NCCC1=CCCCC1)[C@H]1CN(Cc2ccccc2)C[C@H]1C(=O)O,i,1.1%,·,·,0.5%
CN(Cc1ccccc1)C(=O)C[C@@H]1CCNC[C@@H]1Cc1cc(-c2ccc(F)cc2)on1,35.5µM*,i,-22.6%[70.6 µM],i,31.6µM*
CNC(=O)c1cc(C)nc2onc(C3CCCN(C(=O)C4CCCCC4)C3)c12 (stereo not drawn),-0.5%,·,·,·,-23.0%
O=C(NC(C(=O)N1CCOCC1)C1CCN(C(=O)c2cccc(F)c2)CC1)c1ccc2c(c1)OCO2 (stereo not drawn),-19.2%,i,7.3%,i,-18.4%
O=C1NC(=NC2CCCCC2)C2(CCN(Cc3cccnc3)C2)N1c1cc(F)cc(F)c1 (stereo not drawn),-11.0%,-14.3%,·,·,35.5µM*
CC(C)[S+](=O)([O-])N1CCC2OCCN(Cc3ccccc3F)C(=O)C2C1 (stereo not drawn),?,-29.2%[88.5 µM],3.9%[70.6 µM],i,i
CCC(CC)C(=O)NC[C@@H]1C=C(C)[C@H](Cc2nc3ccc(C)cc3[nH]2)C[C@H]1C(C)C,63.1µM*,i,-16.9%[70.6 µM],i,?
CSc1ccc(-c2ccc3c(c2)C(=O)N2CCN(C(=O)CCC(=O)O)C[C@H]2C(=O)N3)cc1,-1.6%,0.0%,3.7%,31.6µM*,-3.7%
Cc1cnc(-c2ccccc2)n1C1CCN(C(=O)NCc2ccccc2)C1 (stereo not drawn),-2.1%,-4.9%,·,·,-27.8%
O=C(Nc1cccc(Br)c1)c1cnc(-c2ccccc2)nc1-c1ccncc1,39.8µM*,-14.2%,?,i,?
O=C(c1cccc(O)c1)N1CC=C(c2cnc3cnc(-c4ccccc4)cn23)CC1,100µM*,-4.0%[88.5 µM],-20.5%[70.6 µM],i,?
Cc1cc(F)ccc1NC(=O)CN1C(=O)NC2(CCC(C(C)(C)C)CC2)C1=O (stereo not drawn),?,i,-1.8%,i,39.8µM*
COc1ccc(-c2cnc3n[nH]c(-c4ccccc4C)c3n2)cn1,31.6µM*,i,-8.5%[70.6 µM],i,?
COCC(=O)NCCNC(=O)c1cccc(-c2ccsc2)c1,-16.2%[172 µM],i,·,·,-27.7%[138 µM]
COCCN1C(=O)c2ccccc2C(C(=O)Nc2cccc(OC)c2)C12CCCC2 (stereo not drawn),32.8%,0.5%,0.3%,i,i
Cc1ccc(-c2noc([C@@H]3Cc4nc[nH]c4CN3C(=O)NC3CCCCC3)n2)cc1,1.7%[172 µM],?,-22.5%[70.6 µM],i,?
COCCNc1ncc(-c2cccc(OC)c2)c2c1OCC2,?,?,-3.1%[70.6 µM],17.8µM*,?
Cc1cccc(C)c1-c1cc(C(=O)NCc2ccc(F)cc2)c2cnn(C)c2n1,?,-3.6%,·,·,?
COCCNC(=O)[C@H]1C[C@H](Oc2ccccc2)CN1Cc1ccc2[nH]ccc2c1,10µM*,-18.7%,-3.7%,i,?
Cc1ccc(OCC(=O)N2CCC(CCOc3ccc(F)cc3)C2)cc1 (stereo not drawn),?,-5.7%,-18.8%,i,?
COc1ccccc1CNC(=O)c1cc(-c2ccccc2F)nc2c1cnn2C,?,·,·,·,25.1µM*
NCc1ccccc1-c1cnc2ccccc2c1,?,?,·,·,100µM*
C[C@H]1CCCN1C(=O)c1nnc(CNCCCn2ccnc2)n1-c1ccccc1,i,-6.6%[88.5 µM],-1.8%[70.6 µM],i,?
CCN(CC)C(=O)CCC1CCN(C(=O)c2ccccc2F)CC1,-10.0%,i,-3.6%,35.5µM*,i
COCCNC(=O)C1CCCCN1Cc1ccc(-c2ccccc2OC)cc1 (stereo not drawn),44.7µM*!,·,·,·,?
SMILES,HEK293 tox,GPT2 inh,NPR1 antag,Luciferase inh,3T3 cytotox
Cc1cnc(-c2ccncc2)n1CCC1CCN(C(=O)C(C)Oc2ccccc2)CC1 (stereo not drawn),44.7µM*,i,·,·,?
Cc1cccc(-c2nc(CN3CCC(C(=O)NCCc4noc(-c5ccncc5)n4)CC3)c(C)o2)c1,-22.2%,0.2%,·,·,-21.7%
CC(=O)N1CCCN(Cc2nc(-c3cccc(Oc4ccccc4)c3)oc2C)CC1,?,i,1.5%,i,?
Cc1ccc(C2c3cc(OCc4nc(C(=O)N5CCCC5)co4)ccc3CCN2C(=O)C2CC2)cc1 (stereo not drawn),39.8µM*,-9.9%,-2.0%,i,?
Cc1ccc(OCc2nc(C3CN(C(=O)c4ccc5nc[nH]c5c4)C3)no2)cc1,?,-6.2%,?,i,?
O=C(NCc1cccc(F)c1)c1nc2c(o1)CCN(Cc1cccc(F)c1F)CC2,50.1µM*,-2.3%[88.5 µM],?,i,44.7µM*
OCC1(Cc2cccc(Cl)c2)CCCN(Cc2nc(-c3ccc(F)cc3)cs2)C1 (stereo not drawn),79.4µM*,?,-22.9%,i,?
Cc1noc(C)c1-c1cc(-c2ccccc2F)cn2cncc12,79.4µM*,-14.2%[88.5 µM],-3.3%[70.6 µM],i,?
COc1ccc(C(=O)NC[C@H]2O[C@H](Cc3cc(-c4ccccc4)on3)CC[C@@H]2O)cc1,-28.6%[172 µM],0.2%[88.5 µM],-15.1%[70.6 µM],i,?
CC(=O)N1CCN(C(=O)c2cc(-c3cc(Cl)cc(Cl)c3)c3nncn3n2)CC1,-0.3%,i,·,·,-15.9%
CC(=O)N1CCN(c2ccnc(-c3nnc(C)n3-c3ccccc3)c2)CC1,1.8%[172 µM],-3.8%[88.5 µM],-0.5%[70.6 µM],i,89.1µM*
O=C(Cc1ccc(Br)cc1)N1CCCN(C(=O)C2CC2)c2ccccc21,?,-16.2%,-2.0%,i,?
CC(C)(C)NC(=O)C[C@@H]1CCNC[C@@H]1Cc1cc(-c2ccc(F)cc2)on1,?,?,-7.6%[70.6 µM],i,?
COc1ccc(OC)c(NC(=O)N2CCc3nc(-c4ccccc4)[nH]c3C2)c1,?,i,·,·,?
O=C(Cc1ccc(N(Cc2ccccc2)C(=O)c2ccco2)cc1)Nc1ccccc1,35.5µM*,i,-15.5%,?,?
Cc1nnc(-c2cc(-c3ccc(N4CCOCC4)cc3)ccn2)n1C1CCCCC1,79.4µM*,-25.4%[88.5 µM],1.9%[70.6 µM],?,?
COc1cccc(CN2CC[C@@H]3C(=O)NCCCCCCN(Cc4ccncc4)[C@@H]3C2)n1,-11.6%,-0.8%,0.1%,i,-15.1%
COc1cc(OC)cc(C(=O)N2CCC3(CC2)N=C(c2ccccc2)NO3)c1,-4.9%,i,0.9%,i,i
O=C(c1cc2ccccc2[nH]1)N1CCNc2cnc(Nc3ccccc3)nc2C1,79.4µM*,-19.2%[88.5 µM],?,?,?
C[C@@H]1C(=O)O[C@H]2[C@H]1CC[C@@]1(C)Cc3sc(NC(=O)NC4CCCCC4)nc3[C@@H](C)[C@H]21,?,-13.0%[88.5 µM],-11.8%[70.6 µM],?,-25.1%[138 µM]
O=C(C[C@@H]1CCNC[C@@H]1Cc1cc(COc2ccccc2)on1)N1CCC(Cc2ccccc2)CC1,25.1µM*,-1.2%,-16.5%,i,28.2µM*
COCCNC(=O)C1(C)CCCc2cnc(Nc3ccccc3)nc21 (stereo not drawn),?,-14.8%[88.5 µM],-1.6%[70.6 µM],i,?
COc1ccc(-c2cnc3n[nH]c(-c4ccc(F)cc4C)c3n2)cn1,50.1µM*,-8.7%[88.5 µM],-2.6%[70.6 µM],i,50.1µM*
Cc1noc(-c2ccc3c(c2)OCO3)c1C(=O)NCCc1cccc(Cl)c1,?,i,-15.2%,i,?
CCN1CCN(C(=O)c2cn3cc(-c4ccc(F)cc4)sc3n2)CC1,1.6%,-0.9%,·,·,-24.5%
